The full ranking holds about 33,000 sequences; the median of “e-score” is about -0.037, and the highest 2% start at about 0.34. For the sample, the highest values were picked, then their nearest neighbours and some sequences at random.

This assay deals with T1, GST-Rok (full length) (Bacillus subtilis subsp. subtilis str. …, UniProt O34857 1-191).
T1 sequence: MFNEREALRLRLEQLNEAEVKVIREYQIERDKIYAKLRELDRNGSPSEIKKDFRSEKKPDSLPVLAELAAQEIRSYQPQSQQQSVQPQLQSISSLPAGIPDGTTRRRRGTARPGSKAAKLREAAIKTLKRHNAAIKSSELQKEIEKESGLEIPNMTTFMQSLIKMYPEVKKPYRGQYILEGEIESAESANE
In words: protein binding microarray; Rok is a gene silencer of Bacillus subtilis; high values mean tight binding. The settings on record: protein: recombinant; tags: GST (pTH5325, pDEST15-Magic modified); dsDNA, one strand shown. Summed up: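 Every oligonucleotide joins a 25-mer constant primer to a 35-mer variable part drawn from a de Bruijn sequence of order 10, so each non-palindromic 8-mer appears at least 32 times and each palindromic 8-mer 16 times. The preference for every 8-mer is reported as a unitless, rank-based enrichment score (E-score). This score spans 0.5 for the most favored 8-mer to −0.5 for the most disfavored.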
CCTACCAC: the binding signal worked out at 0.224 E-score.

With AGTAGAAG, the binding signal is 0.228 E-score.

As to AGTAACAT, the binding signal was 0.242 E-score.

Turning to AGAGACAC, the binding signal is 0.0712 E-score.

On to GAACAGTA, for which the binding signal stood at 0.264 E-score.

Take AAAAATAT: the binding signal is 0.319 E-score.

In the case of CGTAGAAG, the binding signal was found to be 0.128 E-score.

As for GATATACC, the binding signal worked out at 0.291 E-score.

For ATATATAA, the binding signal came to 0.435 E-score.

For the sequence AGGTTAAT, the binding signal is 0.137 E-score.

As for GTGTAGAA, the binding signal is 0.292 E-score.

In the case of TACAAGTA, the binding signal was 0.288 E-score.

Regarding GGCTATCA, the binding signal was -0.0678 E-score.

For ATTTATAG, the binding signal was 0.398 E-score.

As to AAACAGGG, the binding signal was -0.0541 E-score.

Consider TCACGTGA, for which the binding signal came to -0.0446 E-score.

For the sequence TAACTATA, the binding signal amounted to 0.341 E-score.

As for CTCTACAA, the binding signal came out at 0.0924 E-score.

For the sequence CTATAGAG, the binding signal is 0.0607 E-score.

Turning to ATAGTATA, the binding signal was 0.278 E-score.

For the sequence ACTATAGT, the binding signal is 0.409 E-score.

Turning to CACAACCG, the binding signal was 0.019 E-score.

As for ACTTATAT, the binding signal was 0.332 E-score.

Take ATCTATTA: the binding signal turned out to be 0.312 E-score.

As to AGTAGACA, the binding signal is 0.0413 E-score.

On to GAATTTAA, for which the binding signal worked out at 0.0678 E-score.

On to CAATAATA, for which the binding signal was found to be 0.352 E-score.

As for ATGATAGG, the binding signal is 0.0932 E-score.

On to GAATGTAA, for which the binding signal is 0.21 E-score.

GAAGAGTA: the binding signal is 0.266 E-score.

In the case of AACTAGGT, the binding signal worked out at 0.361 E-score.

As for CCTATTAC, the binding signal was 0.285 E-score.

As to CTATACAA, the binding signal stood at 0.296 E-score.

As for ATTAAGAC, the binding signal was -0.0587 E-score.

With ATTGTTTA, the binding signal is -0.087 E-score.

For TCCGGTAA, the binding signal turned out to be 0.0305 E-score.

On to CCGCGTCG, for which the binding signal was found to be 0.0351 E-score.

As for GTACTATA, the binding signal is 0.444 E-score.

Turning to CTCGCGAG, the binding signal was -0.0252 E-score.

Regarding GCAATCTA, the binding signal worked out at 0.361 E-score.

Regarding CGTCTAAA, the binding signal was determined as -0.027 E-score.

With ACCATGTA, the binding signal worked out at 0.385 E-score.

Regarding TGGTAAAA, the binding signal was found to be 0.354 E-score.

As for AGTATCTG, the binding signal came to 0.189 E-score.

GCGTATCA: the binding signal is 0.0845 E-score.

With AACCACGT, the binding signal is -0.0233 E-score.

CTAGTTCC: the binding signal was determined as 0.188 E-score.

Take GACTAGAA: the binding signal was determined as 0.15 E-score.

Regarding TACTAGCA, the binding signal amounted to 0.243 E-score.

Take AGTACTAG: the binding signal came out at 0.385 E-score.

CACCTATA: the binding signal was 0.214 E-score.

With CGATAGTC, the binding signal came to -0.0533 E-score.

Take GCTATATA: the binding signal was found to be 0.389 E-score.

Regarding CGTACTTA, the binding signal is 0.264 E-score.

Turning to ATTAATAA, the binding signal stood at 0.182 E-score.

GGCATCTA: the binding signal was -0.0204 E-score.

In the case of GATGGGAA, the binding signal worked out at -0.056 E-score.

CCTAGTAC: the binding signal was 0.125 E-score.

On to AGACTGTC, for which the binding signal worked out at 0.0207 E-score.

For ATATAGTG, the binding signal was 0.274 E-score.

For GTAGTATA, the binding signal stood at 0.423 E-score.

As to AGATTAAT, the binding signal came to 0.346 E-score.

For AGATAGAA, the binding signal was 0.26 E-score.

For the sequence CCAAATAG, the binding signal came to -0.0889 E-score.

In the case of CAGGGTTC, the binding signal was -0.172 E-score.

For ATTAATAC, the binding signal was determined as 0.353 E-score.

For CAATCTAG, the binding signal was 0.285 E-score.

In the case of GTATAGTA, the binding signal was determined as 0.316 E-score.

Regarding AAATTCGT, the binding signal was 0.226 E-score.

In the case of CTATGATA, the binding signal amounted to 0.172 E-score.

Regarding AGTACTAC, the binding signal amounted to 0.389 E-score.

Consider CCGTAGAA, for which the binding signal worked out at 0.32 E-score.

For the sequence AAATAGAC, the binding signal amounted to 0.0132 E-score.

Regarding CAAAACTG, the binding signal was -0.0906 E-score.

For the sequence AGTGGTCC, the binding signal is -0.177 E-score.

Regarding ATGAGGGC, the binding signal is -0.183 E-score.

With GCTAGTCA, the binding signal was -0.0821 E-score.

In the case of TAAGGTAA, the binding signal is 0.0381 E-score.

As for AGTCCAAA, the binding signal turned out to be -0.0624 E-score.

As for ATGTACCC, the binding signal was 0.0665 E-score.

With AATATCTC, the binding signal is 0.203 E-score.

For the sequence CAGTTTCA, the binding signal was -0.0996 E-score.

CTAATCGC: the binding signal is 0.18 E-score.

CTTATTAC: the binding signal is 0.299 E-score.

Consider AATATGCA, for which the binding signal turned out to be 0.304 E-score.

On to CGACAGCG, for which the binding signal was -0.036 E-score.

Consider GAATTATA, for which the binding signal is 0.326 E-score.

On to TAGTAACA, for which the binding signal came to 0.366 E-score.

With TACTAGGA, the binding signal amounted to 0.183 E-score.

Consider ACTAGTAC, for which the binding signal stood at 0.41 E-score.

With ACATCTAC, the binding signal is 0.272 E-score.

Turning to GAATGTAC, the binding signal was 0.303 E-score.

With AACCGTAG, the binding signal is 0.0498 E-score.

Take CGCTACTA: the binding signal amounted to 0.28 E-score.

CTGTATAC: the binding signal is 0.216 E-score.

In the case of AGTAGTTA, the binding signal turned out to be 0.434 E-score.

With CTTAATGC, the binding signal came out at 0.13 E-score.

As for ATAGAATA, the binding signal was found to be 0.356 E-score.

As for CATATATG, the binding signal is 0.343 E-score.

On to AGGGTGAA, for which the binding signal was -0.17 E-score.

Regarding CGTTTGAA, the binding signal is -0.00324 E-score.

AACCTCAC: the binding signal is -0.146 E-score.

Consider AGGTAGTC, for which the binding signal came to 0.0956 E-score.

In the case of AAACTAAT, the binding signal was 0.332 E-score.

Regarding CCGCGGCG, the binding signal came out at -0.19 E-score.

For the sequence ACTACTCA, the binding signal was 0.281 E-score.

As for AGTATATA, the binding signal is 0.451 E-score.

For the sequence AATACATA, the binding signal is 0.373 E-score.

Turning to AGATAACA, the binding signal is 0.241 E-score.

With GCTAGAAA, the binding signal turned out to be 0.37 E-score.

CTGATATA: the binding signal is 0.204 E-score.

Consider ACCTACAT, for which the binding signal was 0.271 E-score.

AATTATAC: the binding signal stood at 0.377 E-score.

For ACTGTTCT, the binding signal came to 0.0222 E-score.

As to AGTATTTG, the binding signal amounted to 0.31 E-score.

As for GCTCCATA, the binding signal is 0.0969 E-score.

ACTCTACC: the binding signal stood at -0.0638 E-score.

For the sequence GCAGCTTA, the binding signal is -0.093 E-score.

With CTCACTGC, the binding signal is 0.0486 E-score.

For ACCTAATA, the binding signal came to 0.176 E-score.

Turning to ATTACCTA, the binding signal came out at 0.382 E-score.

As to TCTATAAA, the binding signal was found to be 0.186 E-score.

On to CTCATAAG, for which the binding signal worked out at -0.129 E-score.

Take ATAATTAT: the binding signal was 0.268 E-score.

On to CCCGGCCG, for which the binding signal came out at -0.162 E-score.

Consider ACCAAGGT, for which the binding signal was -0.0988 E-score.

As for AGTTATTC, the binding signal was 0.069 E-score.

On to GGTAGTTA, for which the binding signal came to 0.413 E-score.

With GGAGTTTA, the binding signal worked out at 0.0513 E-score.

In the case of ATGAGGCG, the binding signal came out at -0.173 E-score.

Regarding AATTACTG, the binding signal was found to be 0.191 E-score.

In the case of CATGCCGA, the binding signal amounted to 0.0242 E-score.

For the sequence CAAACTCC, the binding signal turned out to be -0.0836 E-score.

Take CCTAGTCG: the binding signal is -0.13 E-score.

In the case of AGATAGTA, the binding signal came to 0.347 E-score.

Turning to ACCATGCG, the binding signal is -0.0629 E-score.

Take AATTCGTA: the binding signal was found to be 0.263 E-score.

ACCTACCA: the binding signal is 0.248 E-score.

With GGTCGGGA, the binding signal stood at -0.156 E-score.

Regarding GGTGTGTA, the binding signal is 0.271 E-score.

On to CTTAAGTA, for which the binding signal was 0.281 E-score.

On to AACTTATA, for which the binding signal turned out to be 0.403 E-score.

On to AGAGCACA, for which the binding signal came out at -0.114 E-score.

For the sequence ATGGTACG, the binding signal was determined as 0.183 E-score.

Take CTTTTTTC: the binding signal is 0.0367 E-score.

Turning to CGTCGCGC, the binding signal is 0.0557 E-score.

With CGTATTTA, the binding signal was 0.261 E-score.

Consider GGTATACA, for which the binding signal is 0.187 E-score.

In the case of TACTACTA, the binding signal came out at 0.428 E-score.

As for ATACATCA, the binding signal came to 0.191 E-score.

With CGACGTAC, the binding signal was -0.0209 E-score.

With AACTACTC, the binding signal was 0.381 E-score.

With CACAGTGA, the binding signal turned out to be 0.137 E-score.

Regarding CGATAGAC, the binding signal was found to be 0.0161 E-score.

For ACCACAAG, the binding signal stood at -0.065 E-score.

As for GAAGTATA, the binding signal turned out to be 0.169 E-score.

In the case of TAGCAGGA, the binding signal was -0.0921 E-score.

As to CACATATG, the binding signal is 0.266 E-score.

As for GCTAACTA, the binding signal came out at 0.341 E-score.

ATCCTATG: the binding signal is 0.106 E-score.

On to GAAGAAAA, for which the binding signal was determined as -0.0942 E-score.

CTCCCAAC: the binding signal is -0.0944 E-score.

Turning to AACTTTGA, the binding signal was determined as -0.0517 E-score.

For the sequence CGTTACTA, the binding signal was 0.34 E-score.

In the case of CACAAGTA, the binding signal is 0.183 E-score.

Consider CAAATATA, for which the binding signal is 0.345 E-score.

For the sequence ACGAACGA, the binding signal turned out to be -0.116 E-score.

Consider CAAACCTA, for which the binding signal worked out at 0.145 E-score.

On to CTGTAGTA, for which the binding signal is 0.243 E-score.

Consider CAACTGTG, for which the binding signal is -0.0366 E-score.

For the sequence AAATATCC, the binding signal amounted to 0.127 E-score.

On to CCATATAG, for which the binding signal was found to be 0.0758 E-score.

Values taken from article PMC6212790, “How bacterial xenogeneic silencer rok distinguishes foreign from self DNA in its resident genome”.
